Screening data from PubChem BioAssay.
UBC13 polyUb: blocks human UBC13 polyubiquitin chain formation | TR-FRET | hit rate 0.47% among 330,000 | inhibition, % at 20 µM | P61088; in the data active means inhibition above about 45%, passing the limit was not always enough; inconclusive means no clear call, values can overlap the other calls
RAD54 branch: inhibitors of human RAD54 branch migration | RAD54 Holliday junction branch migration, FAM/BHQ fluorescence | inhibition, % at 10.4 µM | hit rate 0.14% among 360,000 | AID 602329;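 active means mean normalized replicate activity at least 40 and at least half of replicates scoring 40 or more; inconclusive means only one of the two criteria met; inactive means mean below 40 and under half of replicates reaching 40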;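 further: inhibitors cause a drop in the FAM fluorescence signal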
Target sequence (Q92698 whole entry, looked up): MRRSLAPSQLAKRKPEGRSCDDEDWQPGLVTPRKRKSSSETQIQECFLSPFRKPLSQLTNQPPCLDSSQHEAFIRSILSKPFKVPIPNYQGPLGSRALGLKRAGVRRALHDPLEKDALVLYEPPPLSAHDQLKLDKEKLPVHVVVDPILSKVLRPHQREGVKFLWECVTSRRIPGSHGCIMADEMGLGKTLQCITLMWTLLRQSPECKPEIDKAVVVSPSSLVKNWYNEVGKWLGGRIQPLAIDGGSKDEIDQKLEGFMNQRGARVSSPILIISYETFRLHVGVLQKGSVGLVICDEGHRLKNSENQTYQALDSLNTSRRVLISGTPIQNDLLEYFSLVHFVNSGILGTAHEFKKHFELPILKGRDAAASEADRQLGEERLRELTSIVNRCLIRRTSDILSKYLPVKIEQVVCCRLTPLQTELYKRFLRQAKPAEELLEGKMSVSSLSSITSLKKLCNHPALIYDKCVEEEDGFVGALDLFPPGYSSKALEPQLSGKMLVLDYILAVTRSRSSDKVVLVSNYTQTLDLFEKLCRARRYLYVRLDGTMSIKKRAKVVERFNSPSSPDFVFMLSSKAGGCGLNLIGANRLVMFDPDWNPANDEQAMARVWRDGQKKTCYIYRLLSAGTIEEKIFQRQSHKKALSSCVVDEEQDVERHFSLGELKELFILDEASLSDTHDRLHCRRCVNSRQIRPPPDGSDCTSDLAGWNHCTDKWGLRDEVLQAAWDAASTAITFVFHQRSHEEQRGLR
MIN6 prolif: induces beta-cell replication in MIN6 cells | hit rate 0.29% among 330,000 | AID 2380 | MIN6 cells proliferation, ATPlite luminescence, 48 h; cells starved in 0.2% serum; 100% = growth in 10% serum | proliferation, % at 10 µM;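 active means compounds whose signal lies at least 3.5 SD above the mean of all wells on their plate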
RAD52 anneal inh: blocks human RAD52 DNA annealing; P43351; inhibition, % at 18.7 µM; AID 651710; recombinant RAD52 DNA annealing, FRET fluorescence; hit rate 0.46% among 360,000;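 active means every replicate showing at least 50% inhibition; inconclusive means mean inhibition at least 50% but not in every replicate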
PREPL inh: human PREPL enzyme inhibition | Q4J6C6 | inhibition, % at 5.96 µM | hit rate 0.68% among 320,000 | recombinant PREPL, fluorescence polarization activity-based probe
DNA FID counter: fluorescent intercalator displacement, NS3 helicase counter-screen | inhibition, % at 7.9 µM | DNA fluorescent intercalator displacement, fluorescence | hit rate 0.17% among 290,000; in the data active means inhibition above about 37%;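 further: higher means more ethidium bromide displaced from hairpin DNA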
PREPL confirm: human PREPL inhibition, confirmation; shares compounds with PREPL inh; recombinant PREPL, fluorescence polarization activity probe; inhibition, % at 5.96 µM; hit rate 67% among 2,000; AID 2803
Casp3 UBC13 ctr: counter-screen for UBC13 inhibitors: human caspase-3 inhibition; Recombinant caspase-3, Caspase-Glo 3/7 luminescence, 60 min; hit rate 4% among 1,400; shares compounds with UBC13 polyUb; inhibition, % at 20 µM;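 active means mean inhibition across replicates above about 26%, limit read from the data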
UBC13 conf: confirmation of human UBC13 polyubiquitin inhibitors; shares compounds with UBC13 polyUb; UBC13 polyubiquitination, TR-FRET, biochemical; inhibition, % at 10 µM; hit rate 68% among 1,400; in the data active means inhibition above about 45%; inconclusive means no clear call, values can overlap the other calls
Rad54 DNA ctr: DNA binding artifact in Rad54 counter-screen | AC50, µM (highest dose often 35 µM) | Acridine orange-DNA displacement, fluorescence polarization, 20 min | AID 651673 | hit rate 8% among 460 | shares compounds with RAD54 branch;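 active means signal drop giving an AC50 within twice the top valid tested concentration of each sample, actives reach about 35 µM in these data; inactive means activity opposite to expected, plus the rest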;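 further: polarization loss reports compound binding to salmon sperm DNA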
RAD52 DNA ctr: counter-screen for RAD52 inhibitors: DNA binding compounds | shares compounds with RAD52 anneal inh | Salmon sperm DNA/acridine orange FP displacement | AC50, µM | hit rate 8% among 1,000;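 active means fitted half-maximal concentration for signal loss at or below twice the highest dose tested, in every separate run, actives reach about 64 µM in these data; inconclusive means runs disagree, or flat partial signal loss, or poor fit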
Numbers stand for hits; 0 = inactive; ? = inconclusive; - = not tested or not shown; ! = a repeat was not active. This is a sample that favours compounds with a hit; in the whole collection about 1.3% have one here. Unless noted, no stated cut-off is given here; in the data, active means inhibition above about 43%; inactive means the rest.

SMILES	UBC13 polyUb	RAD54 branch	MIN6 prolif	RAD52 anneal inh	PREPL inh	DNA FID counter	PREPL confirm	Casp3 UBC13 ctr	UBC13 conf	RAD52 DNA ctr	others
C#CCOCCOCCOCCNc1nc(N2CCN(C(=O)CCCCCCCCCCNC(=O)[C@H](CCCCN)n3cc(CCCC(=O)O)nn3)CC2)nc(N2CCN(C(=O)CCCCCCCCCCNC(=O)[C@H](CCCN=C(N)N)n3cc(C[C@@H](C)CC)nn3)CC2)n1	123.1	0	0	-	43.6	-	0	0	126.2	-
COc1ccc(Nc2c3ccccc3nc3ccccc23)cc1	0	100.7	0	73.2	46.8	0	44.8	-	-	10.6µM	Rad54 DNA ctr=26.8µM
C#CCOCCOCCOCCNc1nc(N2CCN(C(=O)CCCCCCCCCCNC(=O)[C@H](CCCCN)n3cc(CCO)nn3)CC2)nc(N2CCN(C(=O)CCCCCCCCCCNC(=O)[C@H](CCCCN)n3cc(CCO)nn3)CC2)n1	116.6	50.0	0	-	57.6	-	46.7	0	124.6	-
OCCN1CCN(CCCN2c3ccccc3Sc3ccc(Cl)cc32)CC1	90.3	0	0	102.3	47.8	0	0	0	98.9	0
CN1CCN(C(=O)C[C@@H]2CC[C@@H](NS(=O)(=O)c3cccc(F)c3)[C@@H](CO)O2)CC1	-	0	-	0	-	-	-	-	-	-
COc1ccc(NC(=O)Nc2ccc3c(c2)[C@@H]2C[C@H](CC(=O)NCC4CC4)O[C@@H](CO)[C@@H]2O3)cc1	-	0	-	0	-	-	-	-	-	-
O=c1c(C(c2ccc(O)cc2)c2c(O)nc3n(c2=O)CCS3)c(O)nc2n1CCS2	0	-	0	-	0	0	-	-	-	-
Cc1ccc2sc(N(CCCN(C)C)C(=O)c3ccc(S(=O)(=O)N(C)C4CCCCC4)cc3)nc2c1C	0	0	0	60.8	52.5	-	46.7	-	-	0
C[C@H](CO)N1C[C@H](C)[C@H](CN(C)Cc2ccc(F)cc2)Oc2ncc(C#Cc3cccnc3)cc2C1=O	-	0	-	0	-	-	-	-	-	-
CN1CCN(CCCNCc2cn(CCC#N)c3ccccc23)CC1	0	0	0	63.1	49.1	0	0	-	-	0
CCN(Cc1ccccc1)S(=O)(=O)c1ccc(S(=O)(=O)N(Cc2cccc(OC)c2)CC2CCCO2)cc1 (stereo not given)	0	0	0	0	0	0	-	-	-	-
C#CCOCCOCCOCCNc1nc(N2CCN(C(=O)CCCCCCCCCCNC(=O)Cn3cc(CCCCCN)nn3)CC2)nc(N2CCN(C(=O)CCCCCCCCCCNC(=O)[C@H]([C@@H](C)CC)n3cc(CCCCCN)nn3)CC2)n1	124.1	0	0	-	62.1	-	56.5	0	123.0	-
CCCCCN=C(N)N/N=C/c1c[nH]c2ccc(OC)cc12	107.1	0	0	55.8	80.4	-	66.2	0	111.1	0
Cc1ccc(C)c(N2CCN(C(=S)Nc3ccc4nc(N5CCN(C)CC5)cc(C)c4c3)CC2)c1	49.0	?	0	0	53.3	46.7	0	0	73.1	-	Rad54 DNA ctr=0
C#CCOCCOCCOCCNc1nc(N2CCN(C(=O)CCCCCCCCCCNC(=O)[C@H](CCCCN)n3cc(C)nn3)CC2)nc(N2CCN(C(=O)CCCCCCCCCCNC(=O)[C@@H]([C@H](C)CC)n3cc(CCCCCN)nn3)CC2)n1	125.5	0	0	-	51.8	-	44.6	0	127.8	-
NNC(=O)c1ccc2[nH]c3c(c2c1)CCCC3	0	-	0	0	0	0	-	-	-	-
Cc1c(CCOC(=O)c2cc([N+](=O)[O-])cc([N+](=O)[O-])c2)sc[n+]1CC(=O)c1ccc(Br)cc1	0	-	0	94.1	53.6	0	70.5	-	-	0
COc1ccc2nc3cc(Cl)ccc3c(Nc3cc(CN4CCCC4)c(O)c(CN4CCCC4)c3)c2n1	0	124.5	0	100.9	63.9	103.1	53.8	-	-	4.02µM	Rad54 DNA ctr=3.72µM
COc1cc(NC(C)CCCN)c2ncccc2c1 (stereo not given)	0	0	0	84.5	57.3	-	0	-	-	0
C[C@H]1CN([C@@H](C)CO)C(=O)c2cc(NC(=O)C3CC3)ccc2O[C@H]1CN(C)S(=O)(=O)c1ccc(F)cc1	-	0	-	0	-	-	-	-	-	-
Cc1noc(C)c1S(=O)(=O)Nc1ccc2c(c1)C(=O)N([C@H](C)CO)C[C@H](C)[C@H](CN(C)C(=O)Nc1ccc(C(F)(F)F)cc1)O2	-	0	-	0	-	-	-	-	-	-
C[C@@H]1CN([C@H](C)CO)C(=O)c2cc(C#CC(C)(C)O)cnc2O[C@@H]1CN(C)C(=O)C1CCOCC1	-	0	-	0	-	-	-	-	-	-
COc1ccc(N2CCc3c(C)nc4c(OC)cc(OC)cc4c32)cc1	0	-	0	87.1	51.5	0	49.2	-	-	0
COC(=O)C[C@H]1C[C@H]2c3cc(NC(=O)CN(C)C)ccc3O[C@H]2[C@@H](CO)O1	-	0	-	0	-	-	-	-	-	-
CC(C)CSc1ncc(-c2cccc(C(F)(F)F)c2)cn1	0	?	0	-	0	0	-	-	-	-	Rad54 DNA ctr=0
SMILES	UBC13 polyUb	RAD54 branch	MIN6 prolif	RAD52 anneal inh	PREPL inh	DNA FID counter	PREPL confirm	Casp3 UBC13 ctr	UBC13 conf	RAD52 DNA ctr	others
C[C@@H]1CCCCO[C@@H](CN(C)C(=O)Nc2ccc(C(F)(F)F)cc2)[C@@H](C)CN([C@@H](C)CO)C(=O)c2cc(N(C)C)ccc2O1	-	0	-	0	-	-	-	-	-	-
CN(C)CCCN1c2ccccc2Sc2ccc(Cl)cc21	0	0	0	100.8	45.4!	0	45.1	-	-	0
c1ccc2c(NCCc3c[nH]c4ccccc34)c3ccccc3nc2c1	0	92.8	0	97.1	49.9	0	57.2	-	-	41.4µM	Rad54 DNA ctr=35.6µM
O=C(Cn1nc(CNc2ccc(Br)cc2)[n+]2c1CCCCC2)c1ccc([N+](=O)[O-])cc1	51.6	0	0	0	61.5	0	44.0	0	45.8	-
CCCC#Cc1ccc([C@H]2[C@@H](C#N)N(C(=O)C3CCCC3)[C@@H]2CO)cc1	-	0	-	0	-	-	-	-	-	-
CCCCn1c(-c2ccc(F)c(F)c2)nc2cc3[nH]c(=O)c(C(C)C)nc3cc21	0	0	0	0	0	0	-	-	-	-
CCOC(=O)c1cnc2ccc(C)cc2c1NCCN1CCOCC1	0	?	0	0	0	0	-	-	-	-	Rad54 DNA ctr=0
O=C(c1ccc(-c2cc(O)c3ncccc3c2)cc1)N1CCNCC1	113.9	0	0	101.0	55.0	-	48.9	0	116.9	0
Cc1ccc(-c2[nH]c3cc(C(=O)NCCCn4ccnc4)ccc3c(=O)c2O)cc1	46.5	0	0	80.5	55.0	-	0	0	0	0
Cc1cccn2c(=O)c3cc(C(=O)NCCc4ccccc4)c(=N)n(CCCn4ccnc4)c3nc12	0	51.8	0	-	66.3	0	57.6	-	-	-	Rad54 DNA ctr=0
